Screening data (PubChem BioAssay)
aSyn rescue = rescues yeast growth from alpha-synuclein toxicity. Yeast expressing alpha-synuclein, growth rescue, BacTiter-Glo, 24 h. Potency, µM (doses to about 46.1 µM), without a hit: at the highest dose growth rescue (activation), actives largely listed as activators. AID 652106. hit rate 0.14% among 370,000; also: % of control where 0% means no effect; nearly all actives have a fitted effect of over 65% in size
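Galactose-induced alpha-syn yeast (OD600=0.02, raffinose-pregrown) + pinned cpd, 24 hr, 30 deg C; growth by BacTiter-Glo luminescence. Growth restoration scores as activation.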
FUS suppressor = suppressors of FUS proteinopathy in yeast; S. cerevisiae FUS-expressing, growth rescue, OD600, 24 h; Potency, µM (highest dose often 76.6 µM), usual class: activators; hit rate 0.24% among 390,000; AID 1347120;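 also: plate controls were DMSO vehicle for no effect and reference control for full effect; nearly all actives have a fitted effect of over 55% in size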
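Toxicity suppression screen in FUS-yeast. Cells induced with 2% galactose, starting OD 0.005, treated 24hr at 30C with compounds at multiple final concentrations; growth by OD600.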
Abeta yeast res = A-beta toxicity reversal in yeast | yeast expressing A-beta42, growth rescue, OD600, 48 h; response scale: 0% DMSO, 100% iron-clioquinol control | hit rate 0.063% among 410,000 | AID 1347071 | Potency, µM (top dose mostly 46.1 µM), usual class: activators; also: nearly all actives have a fitted effect of over 55% in size
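Yeast A-beta toxicity model in growth medium with pinned compounds, 48 h at 30 C; growth read as absorbance at 600 nm. Normalized to FeCl3/clioquinol equimolar mix (positive) and DMSO (negative).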
TDP-43 yeast inh = rescues yeast growth from TDP-43 toxicity. TDP-43 expressing yeast growth rescue, BacTiter-Glo, 24 h. hit rate 1.8% among 410,000. Potency, µM (titrated, usually from 46.1 µM), inactives show at the top dose growth rescue (activation), most hits filed as activators. AID 652104; also: % of control where 0% means no effect; nearly all actives have a fitted effect of over 50% in size
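Luminescence from BacTiter-Glo reports growth of TDP-43-expressing yeast after 24 hr at 30 deg C with compound. Cells were raffinose-pregrown to mid-log, then seeded in galactose medium at OD600=0.02.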
TSG101-PTAP inh = blocks PTAP/TSG101 interaction to inhibit HIV-1 budding; AID 493005; Potency, µM (titrated, usually from 115 µM), for inactives: top-dose activity change, negative = inhibition, most hits filed as inhibitors; 340,000 tested, under 10 active; Fluorescence polarization, FITC-PTAP peptide / Tsg101 binding; active = well fitted inhibition curve with a large enough effect in the main read-out, with a control signal flat, not every such curve was filed as active; inconclusive = small, poorly fitted or top-dose-only effect, or effect the other way, or a change in a side signal; inactive = no such curve, though single readings can be large or run the other way; also: % of control where 0% means no effect
Target sequence (Q99816 whole entry, looked up): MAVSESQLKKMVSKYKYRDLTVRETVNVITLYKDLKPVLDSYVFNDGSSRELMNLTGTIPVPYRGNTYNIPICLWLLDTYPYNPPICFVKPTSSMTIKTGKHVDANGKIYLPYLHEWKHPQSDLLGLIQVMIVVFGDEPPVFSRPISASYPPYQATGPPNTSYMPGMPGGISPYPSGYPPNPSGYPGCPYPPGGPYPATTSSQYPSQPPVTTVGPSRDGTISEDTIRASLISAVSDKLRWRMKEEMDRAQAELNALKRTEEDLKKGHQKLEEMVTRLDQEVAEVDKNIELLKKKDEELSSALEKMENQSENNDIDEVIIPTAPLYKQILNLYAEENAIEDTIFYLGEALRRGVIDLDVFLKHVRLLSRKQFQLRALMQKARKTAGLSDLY
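FP read-out: FITC-PTAP peptide, 50 nM final, binding Tsg101 binding domain, 10 uM final; 20 min, r.t.; 10 mM HEPES pH 7.5, 0.15 M NaCl, 0.01% Tween 20, 3 mM EDTA, 0.1 mM TCEP.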
Starred values were filed as active, the others as inactive; i = inactive; ? = inconclusive; . = not tested or not shown; [ ] = dose if it differs, or a comment. An excerpt weighted towards active compounds, which were near 2.1% of everything screened. Unless noted, calls follow the shape of the dose curve; as a rule, active = well fitted curve in the direction sought with a large enough effect; inconclusive = small, poorly fitted or top-dose-only effect, or another doubt; inactive = no such curve, though single readings can be large; an effect the other way counts as inactive or inconclusive. Potency is read from the fitted curve at half-maximal effect.

SMILES	aSyn rescue	FUS suppressor	Abeta yeast res	TDP-43 yeast inh	TSG101-PTAP inh
COc1ccccc1N1CCN(S(=O)(=O)c2ccc(-c3ccno3)cc2OC)CC1	.	i	i	13µM*	.
Cc1ccc(O)c(C(=O)C=Cc2ccccc2)c1	?	.	i	13µM*	-4%
Cc1cc(Cl)c2oc(C(=O)N3CCN(c4cnccn4)CC3)c(C)c2c1	12%	i	i	5%	.
CCC1COCCS(=O)(=O)N1Cc1cccc(Cl)c1 (configuration not stated)	4%	i	i	?	-3%
CC(=O)/C(N=Nc1nc2c([nH]1)c(=O)n(C)c(=O)n2C)=C(\C)O	-9%	2.2µM*	i	-19%	-1%
CN(Cc1ccccc1)c1nnc(NC(=O)Nc2cccc(Br)c2)s1	.	i	i	-2%	.
COC(=O)[C@@]12C[C@@H](CC(=O)NCc3cccc(C(F)(F)F)c3)C(=O)N(Cc3ccc4c(c3)OCO4)C1=CCC(C)(C)C2	0%	?	i	0%	.
COc1ccc(CNC(=O)c2ccc(-c3nc(CS(=O)c4ccc(C)cc4)c(C)o3)cc2)cc1 (configuration not stated)	.	25µM*	i	-27%	.
Oc1c(C(Nc2nc3ccccc3s2)c2ccco2)ccc2cccnc12 (configuration not stated)	-14%	.	i	20µM*	1%
CCOC(=O)c1c(-c2ccc(OC)cc2)csc1/N=C/C1=C(O)CCCC1=O	11%	?	i	8.9µM*	3%
O=C(c1ccco1)N(Cc1ccc([N+](=O)[O-])cc1)c1ccc(Br)cc1	1%	i	i	32µM*	-4%
O=[N+]([O-])c1ccccc1SNc1ccccc1	18%	i	i	13µM*	.
O=C(COc1ccc(Cl)cc1)Nc1nnc(-c2ccc3c(c2)CCCC3)o1	29%	i	i	?	-5%
Cc1ccc(NC(=O)/C=C\C(=O)O)c([N+](=O)[O-])c1	-6%	.	i	?	-7%
O=C(C1=C(O)/C(=C/c2ccc(O)cc2)CCC1)C(F)(F)F	-29%	i	i	22µM*	-5%
Cc1ccc(-n2cnc3cc(C(=O)NCc4ccc(F)cc4)ccc32)c(C)c1	.	?	i	.	.
O=C(N1CCOCC1)N1CC[C@H]2[C@H](CCCN2Cc2ccccc2)C1	.	i	.	.	.
Cn1c(-c2ccccc2)c(CCO)c2ccccc21	22%	i	i	?	-2%
O=C1OC(/C(=C\NCc2ccccc2)[N+](=O)[O-])c2ccccc21 (configuration not stated)	11%	i	i	0%	-7%
O=C(NC1CCCCC1)NC1CCN(C(=S)NCc2ccco2)CC1	-3%	i	i	-9%	-2%
O=C(NCCc1ccccc1)C1(c2cccs2)CCOCC1	.	i	i	6%	.
O=C(NCC1CCCO1)c1ccc(C(=O)NCC2CCCO2)cc1 (configuration not stated)	3%	i	i	-20%	-8%
O=C(C1CCN(S(=O)(=O)c2cccc3cccnc23)CC1)N1CCN(c2ccc(Cl)cc2)CC1	0%	28µM*	i	18%	-2%
O=C(Nc1ccccn1)C1CCN(S(=O)(=O)c2ccc3ccccc3c2)CC1	8%	i	i	11µM*	-6%
CCCn1c2ccccc2c2cnn(CC(=O)NCCCOC)c(=O)c21	9%	i	i	6%	-4%
Cc1cccc2sc(N3CCN(C(=O)c4ccco4)CC3)nc12	.	i	i	11µM*	.
COc1cccc(-c2cnc3c(NC=O)cc(-c4ccc(N(C)C)cc4)cn23)c1	-9%	?	i	20µM*	.
Cc1oc2ncnc(N3CCCCC3)c2c1C(=O)NCC1CCN(Cc2ccccc2F)CC1	.	i	i	7%	.
CC(C)(C)c1csc(NNC(=O)c2ccc(Cl)cc2)n1	18µM*	?	i	-18%	-5%
